# Experimental data: ChEMBL document CHEMBL3433997, “St. Jude Leishmania screening dataset” (2016)
# Target: Solute carrier family 2, facilitated glucose transporter member 1 (Homo sapiens) (UniProt P11166)
# Test: ST_JUDE_LEISH: Cytotoxicity at 2uM final concentration against transgenic Leishmania Mexicana promastigotes LmGLUT1 that are glucose transport deficient and complemented with the human glucose transporter GLUT1. Activity is measured by DNA content using SYBR green in vitro
# Assay type: functional
# Sequence of Solute carrier family 2, facilitated glucose transporter member 1 (Homo sapiens) (P11166 whole entry): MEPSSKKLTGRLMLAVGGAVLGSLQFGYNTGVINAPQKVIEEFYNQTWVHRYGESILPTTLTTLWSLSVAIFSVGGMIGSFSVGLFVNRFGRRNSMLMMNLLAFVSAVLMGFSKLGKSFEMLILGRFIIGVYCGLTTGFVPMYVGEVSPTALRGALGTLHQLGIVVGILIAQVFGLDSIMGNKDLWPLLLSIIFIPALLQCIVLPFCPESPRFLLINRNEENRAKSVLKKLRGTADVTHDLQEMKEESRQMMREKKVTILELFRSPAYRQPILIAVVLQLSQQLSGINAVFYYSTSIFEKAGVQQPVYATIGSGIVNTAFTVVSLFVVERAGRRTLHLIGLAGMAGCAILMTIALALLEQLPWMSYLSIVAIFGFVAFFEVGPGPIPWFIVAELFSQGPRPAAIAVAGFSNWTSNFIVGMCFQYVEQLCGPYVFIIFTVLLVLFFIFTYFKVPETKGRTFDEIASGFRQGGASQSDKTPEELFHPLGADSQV
row,Compound,inhibition [%]
1,CCN(CC)CCN(Cc1ccc(-c2ccc(C(F)(F)F)cc2)cc1)C(=O)c1ccc(-c2ccc(NC(=O)OC)cc2C)cc1,29.9
2,Cc1cccc(CNc2nc(C)cc(NCCC(=O)NCCOc3ccccc3)n2)c1,6.22
3,O=C(Nc1ccc(-c2ccc(-c3nc4cc(C(F)(F)F)ccc4[nH]3)cc2)cc1)Nc1ccc(F)c(F)c1F,-0.4
4,COc1ccccc1CCNc1nc(C)cc(N[C@@H](Cc2ccccc2)C(=O)NCc2cccc(F)c2)n1,5.91
5,O=C(Cn1c(SCc2cccc(F)c2F)cc(=O)c2ccccc21)N(Cc1ccc(-c2ccc(C(F)(F)F)cc2)cc1)C1CCN(CCO)CC1,-0.08
6,O=C(Nc1cccc(-c2ccc(CN3CCC(O)CC3)cc2)c1)c1ccc(Cl)cc1,2.51
7,CN1CCN(Cc2nc(-c3ccc4c(Nc5ccc(F)c(O)c5)ccnc4c3)cs2)CC1,7.7
8,COc1ccc(CNC(=O)c2cc3c(=O)n4ccccc4nc3n(CCc3ccccc3)c2=N)cc1,15.5
9,N=C(N)Nc1ccc(OCCCCCOc2ccc(NC(=N)N)c(Cl)c2)cc1Cl,-0.79
10,COc1ccc2nccc([C@@H](O)CN3CCC(NCCOc4cccc(C(F)(F)F)c4)CC3)c2c1,9.63
11,FC(F)(F)c1ccc2[nH]c(-c3ccc(-c4cccc(CNCCc5ccncc5)c4)s3)nc2c1,0.52
12,CCCCc1cc(N2CCC(NC(C)=O)C2)nc(Nc2ccc(C)cc2)n1 (centres undefined),10.9
13,O=C(c1ccc(Br)o1)N1N=C(c2cccs2)CC1c1ccc(Br)cc1 (centres undefined),5.77
14,O=C(NC1CC1)c1cnc(N2CCC(Oc3ccc(Cl)cc3)CC2)c(Cl)c1,5.36
